Data: PubChem BioAssay (Tox21)
Results filed as inconclusive are left out. Where a call stands in place of a potency, no number is given. Unmarked numbers belong to inactive results. Activity calls are given as the source filed them. The call rests on the fitted dose curve; in most records, active means well fitted cell-killing curve with a large enough effect in the repeat runs; inconclusive means weak or mixed curves; inactive means flat fitted curve, though single readings scatter.

Experiment: qHTS RealTime-Glo MT Cell Viability Assay in HepG2 cells - 24 hour (AID 1224867); further: nearly all actives have a fitted effect of over 50% in size
Conditions: RealTime-Glo luminescence; series mostly up to 76.8 µM
Description: U.S. Tox21 Program National Center for Advancing Translational Sciences [NCATS] NIH Chemical Genomics Center [NCGC] U.S. Environmental Protection Agency [EPA] National Institutes of Environmental Health Sciences [NIEHS] National Toxicology Program [NTP] U.S. Food and Drug Administration [FDA] Tox21 Assay Overview: Measure of cell viability is critical in the cell-base assay. Analysis of cell viability is necessary for the characterization of cell responses to cytotoxic drugs and environmental stress. A RealTime-Glo MT Cell Viability Assay to monitor cell viability in real time of continues cell culture during 40 hours of compound treatment was used to screen Tox21 10K library compounds in HepG2 cells. The RealTime-Glo MT Cell Viability Assay is a nonlytic, homogeneous, bioluminescent method to measure cell viability in real time using a simple, plate-based method. The assay involves adding NanoLuc luciferase and a cell-permeant prosubstrate to cells in culture. Viable cells reduce the proprietary prosubstrate to generate a substrate for NanoLuc luciferase. This substrate diffuses from cells into the surrounding culture medium, where it is rapidly used by the NanoLuc Enzyme to produce a luminescent signal. The signal correlates with the number of viable cells, making the assay well suited for cytotoxicity studies.
Tox21 Assay Protocol Summary: The mixture of HepG2 cell suspension and reagents were dispensed at 600cells/6 ul/well in 1536-well tissue culture treated black solid bottom plates using a Multidrop dispenser. After the assay plates were incubated at a 37 C/5% CO2 incubator for 5 hours, 23 nL of compounds dissolved in DMSO, positive and negative controls was transferred to the assay plate by a pintool work station. The plates were incubated at 37 C for 40 hours. The luminescence intensity were measured at 0h, 8h, 16h, 24h, 32h and 40h time points using ViewLux plate reader during compound treatment.

| SMILES | Potency | activity change, negative = cytotoxicity |
| --- | --- | --- |
| O=C(CCCN1CCC(O)(c2cccc(C(F)(F)F)c2)CC1)c1ccc(F)cc1 | inactive | – |
| O=C(O)COc1nn(Cc2ccccc2)c2ccccc12 | inactive | – |
| O=[N+]([O-])c1ccc(F)cc1F | inactive | – |
| O=c1[nH]c(=O)n([C@H]2C[C@H](O)[C@@H](CO)O2)cc1I | inactive | – |
| CC(=O)OCC(=O)[C@@]1(O)CCC2C3CCC4=CC(=O)CC[C@]4(C)C3[C@@H](O)C[C@@]21C (stereo not given in full) | inactive | – |
| NS(=O)(=O)c1ccc(C(=O)O)cc1 | inactive | – |
| CC(=O)c1ccccc1O | inactive | – |
| O=C(c1ccccc1)C1CCCCC1 | inactive | – |
| Cc1ccc(C#N)cc1 | inactive | – |
| NCCc1cnc[nH]1 | inactive | – |
| O=C(O)Cc1ccc(CCNS(=O)(=O)c2ccc(Cl)cc2)cc1 | inactive | – |
| CCC(=O)OC(C)c1ccccc1 (stereo not given) | inactive | – |
| c1ccc(CC2=NCCN2)cc1 | inactive | – |
| N=C(N)c1ccc(OCCCOc2ccc(C(=N)N)cc2)cc1 | inactive | – |
| C1OCOCO1 | inactive | – |
| COc1nc(N)nc2c1ncn2[C@@H]1O[C@H](CO)[C@@H](O)[C@@H]1O | inactive | – |
| CCCN1CCCC[C@H]1C(=O)Nc1c(C)cccc1C | inactive | – |
| O=c1cc(-c2ccccc2)oc2ccccc12 | inactive | – |
| COc1ccc2c(c1)CCCC2=O | inactive | – |
| O=C(O)CCCl | inactive | – |

| SMILES | Potency | activity change, negative = cytotoxicity |
| --- | --- | --- |
| COc1c(N2C[C@@H]3CCCN[C@@H]3C2)c(F)cc2c(=O)c(C(=O)O)cn(C3CC3)c12 | inactive | – |
| C1CN(CCOCCN2CCOCC2)CCO1 | inactive | – |
| CCC(C)C1CCCCC1=O (stereo not given) | inactive | – |
| COC(=O)CC(C)=O | inactive | – |
| CCc1ccc(O)c(OC)c1 | inactive | – |
| CC(C)OC(=O)c1ccccc1 | inactive | – |
| CCOC(=O)C(=O)OCC | inactive | – |
| O=C1NC(=O)[C@@]2(CCOc3ccc(F)cc32)N1 | inactive | – |
| Cc1sccc1Br | inactive | – |
| FC(F)OC(Cl)C(F)(F)F (stereo not given) | inactive | – |
| CN1N=C(C(N)=O)CCC1=O | inactive | – |
| CCN(CC)CCNC(=O)c1cc(S(C)(=O)=O)ccc1OC | inactive | – |
| C=C(C)C(=O)OCCCCCCCC(C)C | inactive | – |
| CC(C[N+](C)(C)C)OC(N)=O (stereo not given) | inactive | – |
| Cc1cccn2c(=O)c(-c3nnn[nH]3)cnc12 | – | -2.42% [at 15.8 µM] |
| CCCCCCCCCCCCN(CCCCCCCCCCCC)CCCCCCCCCCCC | inactive | – |
| CCOC(=O)Nc1ccc(NCc2ccc(F)cc2)nc1N | inactive | – |
| CC1=CC(C)C(C=O)CC1 (stereo not given) | inactive | – |
| CC(C)CNCC(C)C | inactive | – |
| CC(=O)OC/C=C(\C)CC/C=C(\C)CCC=C(C)C | inactive | – |
